# The supplement of paper PMC4894684
# Where a name gives a salt, the structure may show the parent alone. ± gives the standard deviation of the averaged measurements.
# System: Toxoplasma gondii RH (in HFF)
# Test: parasite growth relative to the screen mean (all compounds = 100%); higher = less inhibition of parasite growth
# Details: 5 µM; 72 h; oxygen 21 %
# Procedure, shortened: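 Each value is parasite growth expressed against the screen mean, averaged over two screens, where the mean of all compounds = 100%. The screen used 5 µM final compound on confluent human foreskin fibroblasts infected with RH β-Gal–GFP Toxoplasma (MOI 1:5) within 2 h and grown 72 h at 21% O2. Parasite number was measured by a CPRG β-Gal assay against in-plate standard curves.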
row,Structure (SMILES),parasite growth
1,CCOC(=O)C1=C(C)NC(C)=C(C(=O)OC)C1c1cccc([N+](=O)[O-])c1 (stereo not drawn) [Nitrendipine],118 ± 5.5%
2,C1COC(NC(C2CC2)C2CC2)=N1 [Rilmenidine hemifumarate],125 ± 13%
3,COc1cccc2c1C(=O)c1c(O)c3c(c(O)c1C2=O)C[C@@](O)(C(=O)CO)C[C@@H]3O[C@H]1C[C@H](N)[C@H](O)[C@H](C)O1 [Doxorubicin hydrochloride],18.4 ± 7.7%
4,COc1cc(-c2ccc(=O)[nH]n2)ccc1OC(F)F [Zardaverine],103 ± 8.7%
5,O=c1[nH]ccc2c(S(=O)(=O)N3CCCNCC3)cccc12 [HA 1100 hydrochloride],122 ± 10%
6,COc1ccc(Br)cc1S(=O)(=O)NC(=O)/C=C/c1ccccc1Cc1ccc2ccccc2c1,125 ± 12%
7,O=C(O)Cc1cccc(OCCCN(Cc2cccc(C(F)(F)F)c2Cl)CC(c2ccccc2)c2ccccc2)c1 [GW 3965 hydrochloride],105 ± 15%
8,COc1cc2ncnc(Nc3ccc(Oc4ccccc4)cc3)c2cc1OC,110 ± 20%
9,"O=C(O)COc1ccc(OCCNC[C@H](O)COc2ccccc2)cc1 [ICI 215,001 hydrochloride]",116 ± 14%
10,O=C(O)c1cc(O)c2ccc(Cl)cc2n1 [7-Chlorokynurenic acid],119 ± 9.9%
11,NCCCCNCCCN [Spermidine trihydrochloride],90.6 ± 7.8%
12,CC1=C(/C=C/C(C)=C/C=C/C(C)=C/C(=O)Nc2ccc(O)cc2)C(C)(C)CCC1 [Fenretinide],38 ± 8.6%
13,COCCNC(=O)COc1ccc(OCCNC[C@H](O)COc2ccccc2)cc1 [ZD 7114 hydrochloride],123 ± 7%
14,c1ccc(N2CCN(CCCOc3ccc4c(c3)OCO4)CC2)cc1 [BP 554 maleate],127 ± 0.98%
15,NCCCCCc1c[nH]cn1 [Impentamine dihydrobromide],132 ± 7.9%
16,C[C@H](NC[C@H](O)CP(=O)(O)CC1CCCCC1)c1ccc(Cl)c(Cl)c1,129 ± 36%
17,Nc1cc(N2CCCCC2)nc(N)[n+]1[O-] [Minoxidil],111 ± 13%

row,Structure (SMILES),parasite growth
1,CN1CCc2cc(Cl)c(O)cc2[C@@H](c2ccccc2)C1,120 ± 46%
2,O=C(O)Cc1ccc(OCCNC[C@H](O)c2ccccc2)cc1 [ZD 2079 hydrochloride],119 ± 12%
3,COC(=O)c1sccc1S(=O)(=O)Nc1ccc(Nc2ccccc2)cc1OC,64 ± 25%
4,CC(CCc1ccc(O)cc1)NCCc1ccc(O)c(O)c1 (stereo not drawn) [Dobutamine hydrochloride],176 ± 7.3%
5,O=c1c(-c2ccc(O)cc2)coc2cc(O)cc(O)c12 [Genistein],148 ± 28%
6,CCCCNc1c(C(=O)OCC)c(C)nc2c1cnn2CC [Tracazolate hydrochloride],109 ± 5.9%
7,C[C@@H](CN1CCC(Cc2ccccc2)CC1)[C@@H](O)c1ccc(O)cc1 [Ro 25-6981 maleate],121 ± 23%
8,O=c1oc(-c2ccc(C(F)(F)F)cc2)nn1Cc1cc(Cl)ccc1O,146 ± 11%
9,COc1cc([C@@H]2c3cc4c(cc3[C@@H](O[C@@H]3O[C@@H]5CO[C@@H](C)O[C@H]5[C@H](O)[C@H]3O)[C@H]3COC(=O)[C@H]23)OCO4)cc(OC)c1O [Etoposide],77.2 ± 18%
10,Cc1c(C(=O)NN2CCCCC2)nn(-c2ccc(Cl)cc2Cl)c1-c1ccc(I)cc1,45.2 ± 3%
11,COc1ccc(CN2C(=O)C(=O)c3cc(OC(F)(F)F)ccc32)cc1,68.6 ± 14%
12,NC(N)=NC(N)=Nc1cccc(Cl)c1 [m-Chlorophenylbiguanide hydrochloride],133 ± 15%
13,Cc1ccc(/C(=C\CN2CCCC2)c2ccccn2)cc1 [trans-Triprolidine hydrochloride],96.7 ± 39%
14,CCCCCCC(=O)OC1CC(C)(C)NC(C)(C)C1 [TMPH hydrochloride],123 ± 14%
15,COC(=O)[C@@H]1[C@H]2C[C@H]3c4[nH]c5ccccc5c4CCN3C[C@@H]2CC[C@@H]1O [Yohimbine hydrochloride],184 ± 33%
16,CC(C)NC[C@H](O)COc1ccc(CC(N)=O)cc1 [S-(-)-Atenolol],149 ± 12%
